A selection: hits, their analogues and other compounds. The true share with any hit is near 4.6%.
Mdm2-MdmX inh: human Mdm2/MdmX binding inhibition; O15151+Q00987; SaOS-2 split-luciferase Mdm2/MdmX complementation, luminescence; inhibition, % at 8 µM; 330,000 compounds, 3% hits; AID 485346;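 active = inhibition of at least 50% at 8 µM in the primary screen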
HIF-2a block: inhibitors of HIF-2a; 786-0 RCC cells HIF-2a reporter, luciferase luminescence, overnight; inhibition, % at 18.8 µM; 360,000 compounds, 0.72% hits; AID 624352;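 active = inhibition of the luminescence signal of 40% or more relative to plate controls, in a single-dose primary screen at 18.75 µM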
Peg3 promoter: reduces Peg3 promoter-driven luciferase expression in HeLa; HeLa PEG-Prom luciferase reporter, luminescence, overnight; inhibition, % at 20 µM; 360,000 compounds, 1.7% hits; AID 588405;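 active = inhibition of at least 50% at 20 µM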
ABHD5-PLIN5 inh: inhibitors of human ABHD5-perilipin-5 interaction | Split G. princeps luciferase complementation, luminescence, 4 h | Q00G26+Q8WTS1 | AID 602281 | inhibition, % at 4 µM | 360,000 compounds, 0.78% hits;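 active = inhibition above the mean inhibition across every tested compound plus 3 SD, cut at about 22% in these data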;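 note: 0% = DMSO only wells and the 100% control is not disclosed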
Target sequence (Q00G26 whole entry, looked up): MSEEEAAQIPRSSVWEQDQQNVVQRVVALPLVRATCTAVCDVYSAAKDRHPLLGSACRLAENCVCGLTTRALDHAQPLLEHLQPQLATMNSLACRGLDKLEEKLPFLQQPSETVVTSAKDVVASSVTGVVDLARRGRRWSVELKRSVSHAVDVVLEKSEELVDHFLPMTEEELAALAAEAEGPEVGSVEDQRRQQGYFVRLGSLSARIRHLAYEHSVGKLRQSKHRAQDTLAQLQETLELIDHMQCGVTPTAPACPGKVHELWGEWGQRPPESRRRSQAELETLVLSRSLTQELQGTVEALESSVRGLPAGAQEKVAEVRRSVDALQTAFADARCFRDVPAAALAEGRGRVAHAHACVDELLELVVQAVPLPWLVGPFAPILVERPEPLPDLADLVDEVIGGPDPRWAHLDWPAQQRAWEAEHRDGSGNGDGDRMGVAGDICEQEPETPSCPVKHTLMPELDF
Target sequence (Q8WTS1 whole entry, looked up): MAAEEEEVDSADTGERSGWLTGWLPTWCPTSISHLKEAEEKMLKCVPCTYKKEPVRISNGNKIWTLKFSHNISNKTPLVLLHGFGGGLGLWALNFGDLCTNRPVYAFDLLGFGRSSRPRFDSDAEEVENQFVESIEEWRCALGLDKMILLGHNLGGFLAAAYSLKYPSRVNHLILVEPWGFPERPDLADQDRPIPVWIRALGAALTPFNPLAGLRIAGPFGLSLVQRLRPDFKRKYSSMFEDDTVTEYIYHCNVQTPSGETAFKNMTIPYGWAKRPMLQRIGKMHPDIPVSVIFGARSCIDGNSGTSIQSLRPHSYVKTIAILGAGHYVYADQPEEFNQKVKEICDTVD
CF NFkB inh: inhibitors of cystic fibrosis induced NF-kB; KKLEB NF-kB-GFP reporter, PAF-induced, GFP fluorescence overnight; inhibition, % at 5 µM; 360,000 compounds, 0.86% hits; AID 588850;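 active = at least 50% inhibition at 5 µM, scaled per plate between neutral and stimulator controls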;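 note: PAF is a Pseudomonas aeruginosa culture filtrate used as stimulus; plate controls were PAF-stimulated DMSO wells for no effect and unstimulated DMSO wells for full effect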
KKLEB tox: counter-screen for CF NF-kB inhibitors: cytotoxicity; KKLEB CF airway cells viability, ATPlite luminescence, overnight; active compounds read low; cells stimulated with P. aeruginosa culture filtrate; activity change (cytotoxicity), % at 5 µM; 360,000 compounds, 0.36% hits; AID 602141;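 active = corrected activity change at or below -50% at 5 µM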
Mdm2-MdmX conf: human Mdm2/MdmX binding inhibition, confirmed; shares compounds with Mdm2-MdmX inh; luminescent assay; inhibition, % at 8 µM; 10,000 compounds, 55% hits; in the data active = inhibition above about 40%
FLuc counter: counter-screen for Mdm2/MdmX inhibitors: full-length luciferase. AID 504607. SaOS-2 full-length luciferase counterscreen, luminescence. 6,200 compounds, 77% hits. inhibition, % at 8 µM. shares compounds with Mdm2-MdmX inh;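 active = mean inhibition at 8 µM reaching about 37%, which flags the compound as non-specific, limit read from the data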;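 note: p53-null SaOS-2 cells with luciferase driven by a doxycycline-inducible promoter; compound on cells about two nights before reading with doxycycline added after day one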
An asterisk follows results filed as active; . = no result shown.

SMILES	Mdm2-MdmX inh	HIF-2a block	Peg3 promoter	ABHD5-PLIN5 inh	CF NFkB inh	KKLEB tox	Mdm2-MdmX conf	others
CCOC(=O)c1[nH]c2c(c1C)C(=O)CC(c1ccc(F)cc1)C2 (configuration not stated)	59*	-10	19	3	42	-21	54*	FLuc counter=63*
Cn1c(C(=O)NCCCN2CCN(c3ccccc3F)CC2)cc2c(=O)n(C)c3ccccc3c21	58*	-13	1	-11	-1	12	28
O=c1oc(-c2ccccc2F)nc2scc(-c3ccccc3)c12	53*	-138	-104	-8	24	-18	50*	FLuc counter=171*
Cc1ccc(OCC(O)Cn2c(=N)n(CCN3CCCCC3)c3ccccc32)cc1 (configuration not stated)	69*	19	78*	10	26	-21	58*	FLuc counter=47*
COc1ccccc1NC(=O)C(C)OC(=O)/C=C/c1ccc2ccccc2n1 (configuration not stated)	12	-107	-169	-4	-5	-3	.
COc1ccc(S(=O)(=O)Nc2cc3c(cc2C(C)=O)OCO3)cc1	63*	19	21	-4	16	-5	51*	FLuc counter=63*
Cc1nc(N2CCOCC2)[nH]c(=O)c1C(O)C(Cl)(Cl)Cl (configuration not stated)	1	11	4	-5	-3	12	.
Cc1cc(C)c2nc(N3CCC(C(=O)NCCCN4CCCCC4)CC3)sc2c1	84*	4	70*	12	26	-5	43*	FLuc counter=46*
CC1CN(S(=O)(=O)c2ccc(C(=O)Nc3nc(-c4cc5ccccc5o4)cs3)cc2)CC(C)O1 (configuration not stated)	76*	9	32	-3	50*	-54*	20
CN(C(=O)CN1CCN(c2ccccc2F)CC1)C1CCCc2ccccc21 (configuration not stated)	17	8	10	-3	6	2	.
CCN1CCN(c2ccc(S(=O)(=O)N3CCCCC3)cc2NC(=O)c2ccc(F)cc2)CC1	31	9	9	3	9	-10	.
COc1ccccc1C1CC(c2cccs2)=NN1C(=O)CCC(=O)O (configuration not stated)	9	16	8	-2	-7	7	.
COc1ccc2cc3c(N)nn(C(=O)c4cccc([N+](=O)[O-])c4)c3nc2c1	88*	12	-11	2	47	-12	67*	FLuc counter=32
CC1(C)C=Cc2c(c3c(c4c(=O)c(-c5ccc(O)cc5)coc24)OC(C)(C)CC3)O1	75*	-27	63*	-7	35	-21	31
Oc1ccccc1/C=N/[n+]1ccccc1	53*	6	-1	9	8	-6	53*	FLuc counter=121*
Cc1cccc2sc(NC(=O)c3cccc(S(=O)(=O)N4CCc5ccccc54)c3)nc12	43	6	23	5	8	15	.
C/C(=N\NC(=O)c1ccccc1O)c1ccc(Br)s1	-32	-177	-159	-1	-16	20	.
COc1cc(OC)c2c(-c3ccccc3)cc(=O)oc2c1C(CCN1CCCC1)c1ccc2c(c1)OCO2 (configuration not stated)	81*	2	91*	22*	11	2	14
CCCCC[C@@H](O)c1cc2ccccc2c(=O)o1	-22	-173	-188	9	10	-21	.
CCC(=O)NC(c1ccc(OC)cc1)c1c(O)ccc2ccccc12 (configuration not stated)	63*	10	21	-3	26	-12	62*	FLuc counter=71*
O=C(COc1ccc(S(=O)(=O)N2CCCC2)cc1)N1CCN(c2ccccc2F)CC1	11	8	6	2	10	-1	.
Cn1c(=O)c(=O)n(C)c2cc([N+](=O)[O-])c(N3CCOCC3)cc21	-8	7	15	-5	-3	-1	.
Cc1cc2cc(C(c3nnnn3C(C)(C)C)N(Cc3ccco3)CC3CCCO3)c(=O)[nH]c2cc1C (configuration not stated)	4	5	12	8	2	-8	.
COc1ccc(-c2nc3c4ccccc4ccn3c2Cc2ccsc2)cc1OC	.	-161	-126	6	-37	-9	.
Cc1ccc2c(c1)COc1c3ccc(C(=O)NCC4CC4)cc3nn1-2	-109	-291	-245	-5	-49	8	.
SMILES	Mdm2-MdmX inh	HIF-2a block	Peg3 promoter	ABHD5-PLIN5 inh	CF NFkB inh	KKLEB tox	Mdm2-MdmX conf	others
Cc1ccccc1NC(=O)C(C)OC(=O)C1CCCO1 (configuration not stated)	.	7	-5	0	2	11	.
CCC(C)Nc1nc(-c2ccccn2)nc2ccccc12 (configuration not stated)	82*	4	32	0	6	-4	58*	FLuc counter=29
Cc1ccc(C)c(NC(=S)NC(NC(=O)Cc2cccc3ccccc23)C(Cl)(Cl)Cl)c1 (configuration not stated)	99*	17	94*	-2	71*	-70*	99*	FLuc counter=2
CCOC(=O)C1CCN(S(=O)(=O)c2c(Cl)ccc3nonc23)CC1	100*	92*	112*	15	90*	-44	98*	FLuc counter=1
O=C(CC1SC(=O)N(c2ccccc2)C1=O)Nc1ccccc1 (configuration not stated)	13	16	-8	-12	0	9	.
Cc1ccc(/C=C2\SC(=S)N(CCC(=O)N3CCCCC3)C2=O)cc1	72*	22	20	11	17	11	66*	FLuc counter=122*
CCOC(=O)c1c(-c2ccccc2)oc2ccc(OCC(O)CNCCN(C)C)cc12 (configuration not stated)	95*	10	100*	15	-3	-14	48*	FLuc counter=35
O=C(NC1CCCC1)C(c1ccc(Cl)cc1)N(Cc1ccc(F)cc1)C(=O)CCl (configuration not stated)	3	14	36	1	14	-10	.
O=C(Cc1c(F)c(F)c(F)c(F)c1F)Nc1nc(-c2ccccc2)cs1	57*	-19	7	-4	-16	11	39	FLuc counter=84*
COc1ccc2nc(N=Nc3ccc(O)c4ccccc34)sc2c1	66*	4	48	4	16	-19	78*	FLuc counter=35
CC(=O)OCC(=O)C1(O)CCC2C3CC(F)C4=CC(=O)CCC4(C)C3C(=O)CC21C (configuration not stated)	.	15	5	-2	28	-2	.
CN(C)c1ccc(CNc2nc3cc(-c4ccc(F)cc4)sc3c(=O)n2C)cc1	.	-256	-300	-2	-12	4	.
CCC1CCCCN1S(=O)(=O)c1ccc(C(=O)Nc2nnc(-c3ccccc3Cl)o2)cc1 (configuration not stated)	63*	15	40	-2	18	-17	16
O=C(NC(=S)Nc1nc2c(s1)CSc1ccccc1-2)c1ccccc1	68*	0	16	7	-1	6	8
Cc1nn(-c2ccccc2)c(C)c1/C=N/NC(=O)c1cc(-c2ccccc2)n[nH]1	59*	2	-11	-3	64*	-21	63*	FLuc counter=79*

Screening data from PubChem BioAssay.
